Assay results taken from PubChem BioAssay (Tox21).
Results filed as inconclusive are left out. Activity calls are given as the source filed them. Calls follow the shape of the full dose curve.

test: qHTS assay to identify small molecule agonists of the NFkB signaling pathway - cell viability counter screen (AID 1159515); conditions: NFkB-bla ME-180 viability, CellTiter-Glo luminescence, 5 h; series mostly up to 61 µM; activity, negative = cytotoxic: at the top concentration; also: nearly all actives have a fitted effect of over 55% in size
Source text: National Center for Advancing Translational Sciences [NCATS]
NIH Chemical Genomics Center [NCGC]
U.S. Environmental Protection Agency [EPA]
National Institutes of Environmental Health Sciences [NIEHS]
National Toxicology Program [NTP]
U.S. Food and Drug Administration [FDA]
Transcription factors and their stimulated target gene expression play pivotal roles across many cellular processes including responses to environmental stimuli. Proper regulation of associated pathways is critical to maintain cell health and function. Constitutive activation of transcription factor pathways has been implicated in tumors as it may block cellular functions such as apoptosis and lead to invasion and metastasis. One important transcription factor that stimulates gene expression in response to cytokines, UV radiation, and other stimuli is nuclear factor-kappa B (NFkB). To measure activation of the NFkB pathway, the CellSensor NFkB-bla ME-180 cell line (Life Technologies, Carlsbad, CA) that stably expresses beta-lactamase reporter gene under the regulation of a NF-kB response element was used. This assay allows measurement of the NFkB pathway activity induced by compounds in a ME-180 cell line. This system quantitates NF-kB activity using a FRET-based assay system where beta-lactamase expression disrupts FRET, allowing for fluorescent measurement of activity. This cell line has been used to screen the Tox21 10K compound library and to identify compounds that induce the NFkB pathway activity. The cytotoxicity of the Tox21 compound library against the NFkB-bla ME-180 cell line was tested in parallel by measuring cell viability using the CellTiter-Glo assay in the same wells.
Tox21 Assay Protocol Summary:
NFkB-bla ME-180 cells were dispensed at 2,000 cells/6 uL of assay medium per well into black wall/clear-bottom 1536-well plates using a Multidrop Combi (ThermoFisher Scientific, Waltham, MA) dispenser. After the assay plates were incubated at 37 C and 5% CO2 for an overnight, 23 nL of compounds dissolved in DMSO, positive controls or DMSO only was transferred to the assay plate by a Pintool station (Kalypsys, San Diego, CA). The assay plates were incubated at 37 C and 5% CO2 for 5 hr. One uL of LiveBLAzer B/G FRET substrate (Life Technologies) was added using a Flying Reagent Dispenser (Aurora Discovery, San Diego, CA) and the plates were incubated at room temperature for 1.5 hr. Fluorescence intensity (405 nm excitation, 460 nm and 530 nm emissions) was measured using an Envision plate reader (PerkinElmer, Shelton, CT). For cytotoxicity, 3 ul/well of CellTiter-Glo reagent was added into the assay plates using an FRD. After 30 min incubation at room temperature, the luminescence intensity was measured using a ViewLux plate reader (PerkinElmer).
% is scaled to controls: 0 for no effect and ±100 for the full control effect; potency is read from the fitted curve at half-maximal effect.

**Q.** With `c1cc[n+]2c(c1)-c1cccc[n+]1CC2` as the compound, how does the “activity, negative = cytotoxic” value read?
**A.** 10.4% (inactive)

**Q.** Which “activity, negative = cytotoxic” value does the source give for `Oc1cc(Cl)cc(Cl)c1` here?
**A.** -22.7% [at 78.8 µM] (inactive)

**Q.** With `C[C@]12C/C(=C/O)C(=O)C[C@@H]1CC[C@@H]1[C@@H]2CC[C@@]2(C)[C@H]1CC[C@]2(C)O` as the compound, how does the “activity, negative = cytotoxic” value read?
**A.** -29.8% (inactive)

**Q.** Which “activity, negative = cytotoxic” value does the source give for `O=[N+]([O-])c1ccc(Cl)c(Cl)c1Cl` here?
**A.** -6.33% (inactive)

**Q.** Which “activity, negative = cytotoxic” value does the source give for `CCC(C)c1cccc(C(C)CC)c1O` (stereo not given) here?
**A.** -25.2% (inactive)

**Q.** Which “activity, negative = cytotoxic” value does the source give for `[C-]1=CC=CC1.[Cl][Zr+2][Cl].c1cc[cH-]c1` here?
**A.** 4.22% [at 78.8 µM] (inactive)

**Q.** With `CO/N=C(\C(=O)OC)c1ccccc1CO/N=C(\C)c1cccc(C(F)(F)F)c1` as the compound, how does the “activity, negative = cytotoxic” value read?
**A.** -17.6% (inactive)

**Q.** Which “activity, negative = cytotoxic” value does the source give for `O=[N+]([O-])[O-].[Tl+]` here?
**A.** 12.8% [at 78.8 µM] (inactive)

**Q.** Which “activity, negative = cytotoxic” value does the source give for `Clc1ccc(C(Cl)(Cl)Cl)cc1Cl` here?
**A.** -22.2% (inactive)

**Q.** Which “activity, negative = cytotoxic” value does the source give for `CC(C)c1c(CN(C)C(C)Cc2ccccc2)n(C)n(-c2ccccc2)c1=O` (stereo not given) here?
**A.** -17.5% (inactive)

**Q.** For `[O]=[Cr][O][Cr]=[O]`, which “activity, negative = cytotoxic” value is on record?
**A.** 5.92% [at 78.8 µM] (inactive)

**Q.** With `CC(=O)[O][Sn]([c]1ccccc1)([c]1ccccc1)[c]1ccccc1` as the compound, how does the Potency read?
**A.** 2.45 µM (active)

**Q.** For `O.O.O.O.O.O.O=S(=O)([O-])[O-].[Ni+2]`, which “activity, negative = cytotoxic” value is on record?
**A.** -7.69% (inactive)

**Q.** With `CCC(C)Nc1c([N+](=O)[O-])cc(C(C)(C)C)cc1[N+](=O)[O-]` (stereo not given) as the compound, how does the “activity, negative = cytotoxic” value read?
**A.** -2.71% (inactive)

**Q.** Which “activity, negative = cytotoxic” value does the source give for `COc1nc(C)nc(NC(=O)NS(=O)(=O)c2ccccc2Cl)n1` here?
**A.** 7.9% (inactive)

**Q.** Which “activity, negative = cytotoxic” value does the source give for `Clc1cc(Cl)c(-c2cc(Cl)c(Cl)cc2Cl)cc1Cl` here?
**A.** -2.35% (inactive)

**Q.** Which “activity, negative = cytotoxic” value does the source give for `COP(=S)(OC)Oc1nc(Cl)c(Cl)cc1Cl` here?
**A.** -5.74% (inactive)

**Q.** Which Potency does the source give for `C=C(C)C(=O)[O][Sn]([CH2]CCC)([CH2]CCC)[CH2]CCC` here?
**A.** 0.436 µM (active)

**Q.** With `CNC(C)(C)Cc1ccccc1` as the compound, how does the “activity, negative = cytotoxic” value read?
**A.** -12.2% (inactive)

**Q.** Which “activity, negative = cytotoxic” value does the source give for `O=[N+]([O-])c1ccc(CCl)cc1` here?
**A.** -5.02% (inactive)

**Q.** Which “activity, negative = cytotoxic” value does the source give for `C#CC1(O)CCCCC1` here?
**A.** 7.23% (inactive)

**Q.** With `CCOC(=O)Cc1ccccc1` as the compound, how does the “activity, negative = cytotoxic” value read?
**A.** 10% (inactive)

**Q.** With `CC(O)C(=O)[O][Hg][c]1ccccc1` (stereo not given) as the compound, how does the Potency read?
**A.** 0.871 µM (active)

**Q.** With `Cc1c([N+](=O)[O-])cc2c(c1[N+](=O)[O-])C(C)(C)CC2(C)C` as the compound, how does the “activity, negative = cytotoxic” value read?
**A.** 7.7% (inactive)

**Q.** For `CC(Cc1ccc2c(c1)OCO2)NO` (stereo not given), which “activity, negative = cytotoxic” value is on record?
**A.** -9.52% [at 78.8 µM] (inactive)

**Q.** With `CC(Cc1ccc(O)cc1)NCC(O)c1cc(O)cc(O)c1` (stereo not given) as the compound, how does the “activity, negative = cytotoxic” value read?
**A.** 12% (inactive)

**Q.** With `CCCCn1cc[n+](C)c1.[Cl][Fe-]([Cl])([Cl])[Cl]` as the compound, how does the “activity, negative = cytotoxic” value read?
**A.** -7.55% (inactive)

**Q.** With `CCCCc1ccccc1` as the compound, how does the “activity, negative = cytotoxic” value read?
**A.** 11% (inactive)

**Q.** Which “activity, negative = cytotoxic” value does the source give for `C[C@@H]1CC2=CC(=O)CC[C@@H]2[C@H]2CC[C@@]3(C)[C@@H](CC[C@]3(C)O)[C@@H]21` here?
**A.** -0.276% (inactive)

**Q.** With `O=C(Cl)c1ccccc1F` as the compound, how does the “activity, negative = cytotoxic” value read?
**A.** -9.84% (inactive)

**Q.** For `COP(=S)(OC)Oc1ccc([N+](=O)[O-])c(C)c1`, which “activity, negative = cytotoxic” value is on record?
**A.** -3.77% (inactive)

**Q.** Which “activity, negative = cytotoxic” value does the source give for `CC(=O)O.CC(=O)O.CC(=O)O.CC(=O)O.CC(=O)O.CC(=O)O.CC(=O)O.O.O.[Cr].[Cr].[Cr]` here?
**A.** 0.844% (inactive)

**Q.** For `Clc1ccc(C2(Cn3cncn3)OCCO2)c(Cl)c1`, which “activity, negative = cytotoxic” value is on record?
**A.** 8.73% (inactive)

**Q.** For `CC(C)=CCN1CC[C@@]2(C)c3cc(O)ccc3C[C@@H]1[C@@H]2C`, which “activity, negative = cytotoxic” value is on record?
**A.** -1.24% (inactive)

**Q.** With `N#CSCc1ccccc1` as the compound, how does the “activity, negative = cytotoxic” value read?
**A.** -8.11% [at 78.8 µM] (inactive)

**Q.** For `Oc1ccc([C@H]2CNCc3c2ccc(O)c3O)cc1O`, which “activity, negative = cytotoxic” value is on record?
**A.** 10.6% (inactive)

**Q.** For `CC[N+]1(CC)CCC(OC(=O)C(O)(c2ccccc2)c2ccccc2)C1` (stereo not given), which “activity, negative = cytotoxic” value is on record?
**A.** 0.659% (inactive)

**Q.** Which Potency does the source give for `Clc1ccc(C(c2ccc(Cl)cc2)C(Cl)Cl)cc1` here?
**A.** 49.8 µM (active)

**Q.** Which Potency does the source give for `O=C1C2(Cl)C3(Cl)C4(Cl)C(Cl)(Cl)C5(Cl)C3(Cl)C1(Cl)C5(Cl)C24Cl` (stereo not given) here?
**A.** 52.6 µM (active)

**Q.** Which “activity, negative = cytotoxic” value does the source give for `ClC(Cl)C(Cl)(Cl)Cl` here?
**A.** -1.96% (inactive)
